# Compound activity deposited in PubChem BioAssay by several laboratories.
# Hits are enriched below; roughly 5.9% of the tested compounds scored in any of these assays.
# ABHD5-PLIN5 inh – inhibitors of human ABHD5-perilipin-5 interaction. Q00G26+Q8WTS1. Split G. princeps luciferase complementation, luminescence, 4 h. inhibition, % at 4 µM. actives 0.78% (n = 360,000);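 active = inhibition above the mean inhibition across every tested compound plus 3 SD, cut at about 22% in these data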;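 also: 0% = DMSO only wells and the 100% control is not disclosed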
# LANA-H2B inh – blocks KSHV LANA binding to histone H2A/H2B. Q9QR71. cell-free LANA-H2A/H2B peptide, fluorescence polarization. inhibition, % (test concentration not listed). actives 0.6% (n = 320,000). AID 2629; in the data active = inhibition mostly above about 10%, no sharp cut-off; inactive = mostly below about 6.7%
# PRMT1 FP inh – inhibitors of human PRMT1 | Q99873 | recombinant PRMT1, activity-based probe fluorescence polarization | actives 1.3% (n = 370,000) | inhibition, % at 2.79 µM;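 active = inhibition above about 21% made by adding two undisclosed values, limit read from the data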
# Target sequence (Q99873 whole entry, looked up): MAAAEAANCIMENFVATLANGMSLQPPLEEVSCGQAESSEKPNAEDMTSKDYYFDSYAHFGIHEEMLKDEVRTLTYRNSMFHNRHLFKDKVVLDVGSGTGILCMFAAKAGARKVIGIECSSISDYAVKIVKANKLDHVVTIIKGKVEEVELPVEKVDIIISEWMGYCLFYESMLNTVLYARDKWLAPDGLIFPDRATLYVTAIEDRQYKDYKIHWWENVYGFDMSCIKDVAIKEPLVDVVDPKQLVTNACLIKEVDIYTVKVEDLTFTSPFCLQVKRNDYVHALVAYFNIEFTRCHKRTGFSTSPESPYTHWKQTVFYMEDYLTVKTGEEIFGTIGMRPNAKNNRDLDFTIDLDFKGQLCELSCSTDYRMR
# rCAG binder – binds r(CAG) RNA repeats. r(CAG) RNA repeat, TO-PRO-1 dye displacement fluorescence. inhibition, % at 3 µM. actives 1.3% (n = 370,000);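 active = inhibition above the plate cutoff, the mean of all test compounds on that plate plus 3 SD, cut at about 35% in these data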;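 also: 0% = DMSO alone and 100% = 100 µM mitoxantrone as full dye displacement; higher means more dye released from RNA so lower well fluorescence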
# ALR H2O2 inh – inhibitors of human sulfhydryl oxidase ALR; purified ALR, DTT oxidation, H2O2 HRP-luminol luminescence; actives 3.8% (n = 290,000); P55789; inhibition, % (test concentration not listed);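 active = mean replicate inhibition above about 79%, with every replicate also reaching it, limit read from the data; inconclusive = only one of the two criteria met; inactive = mean below limit and not every replicate reaching it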
# Target sequence (P55789 whole entry, looked up): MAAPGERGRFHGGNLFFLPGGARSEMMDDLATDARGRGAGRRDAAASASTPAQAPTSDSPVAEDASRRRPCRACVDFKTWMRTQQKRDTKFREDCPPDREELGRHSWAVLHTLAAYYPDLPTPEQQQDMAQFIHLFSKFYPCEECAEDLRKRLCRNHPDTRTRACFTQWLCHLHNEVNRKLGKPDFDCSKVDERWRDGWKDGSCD
# Rtt109 Vps75 – inhibitors of Candida albicans Rtt109/Vps75 histone acetyltransferase | Q5AAJ8 | purified Rtt109/Vps75, ThioGlo CoA-SH fluorescence, 4 h | inhibition, % at 34.9 µM | actives 0.16% (n = 330,000) | AID 540336;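 active = inhibition of at least 50% in every replicate; inconclusive = best replicate reaches 50% inhibition but some replicates fall short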
# ABHD5 PLIN5 conf – ABHD5-PLIN5 interaction inhibition, confirmed; inhibition, % at 4 µM; shares compounds with ABHD5-PLIN5 inh; actives 67% (n = 2,200); AID 651612; biochemical ABHD5-PLIN5 interaction, luminescence; in the data active = inhibition above about 23%;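 also: 0% = DMSO vehicle wells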
# HNF4 counter – HNF4 split-luciferase signal hit, counter-screen; shares compounds with ABHD5-PLIN5 inh; HNF4 dimerization, luminescence, biochemical; inhibition, % at 4 µM; actives 77% (n = 2,200);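 active = mean inhibition across replicate wells exceeding the computed hit threshold, cut at about 13% in these data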;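 also: light from luciferase halves that rejoin when HNF4 fusion proteins dimerize; 0% = DMSO only wells and the 100% control is not given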
# An asterisk follows results filed as active; i = inactive; ? = inconclusive; . = not tested or not shown.
SMILES,ABHD5-PLIN5 inh,LANA-H2B inh,PRMT1 FP inh,rCAG binder,ALR H2O2 inh,Rtt109 Vps75,ABHD5 PLIN5 conf,HNF4 counter
O=C(C=Cc1ccccc1)CC(c1ccccc1)N1CCOCC1 (stereo not drawn),77*,.,8,0,.,1,100*,95*
O=C(NC1CCCCC1)C(c1ccc(-c2ccccc2)cc1)n1c(=O)c(-c2ccco2)nc2ccccc21 (stereo not drawn),79*,.,-1,31,.,.,71*,2
COc1ccc(CN(CCC#N)C(=S)NC(=O)c2ccccc2)cc1,-3,-4,-2,2,1,7,.,.
CCCCN1C(=O)C(CC(=O)NCCN2CCOCC2)CC(C(=O)N(C)C)=C1C (stereo not drawn),6,.,-4,0,.,.,.,.
NC(=O)NCc1cccnc1,-9,2,-3,2,3,0,.,.
CC1(NC(=S)Nc2ccc(NC(=S)NC3(C)CCS(=O)(=O)C3)cc2)CCS(=O)(=O)C1 (stereo not drawn),-7,1,-1,5,55,.,.,.
Cc1ccc(C)c(NC(=O)C2CCCN2S(=O)(=O)c2cccnc2)c1 (stereo not drawn),.,.,-2,-1,.,.,.,.
CCC(=O)N[C@H]1C[C@@H]2O[C@@H](CO)CC[C@@H]2O[C@@H]1CCc1ccc(-c2cccc(OC)c2)cc1,.,.,5,5,.,.,.,.
COc1ccccc1OCC(=O)N1CCCC(Nc2ccc(C)c(C)c2)C1 (stereo not drawn),3,-5,0,-7,98*,9,.,.
COC(=O)c1ccc2c(c1)C(C)(C)C(/C=C/c1ccc(O)cc1)=[N+]2C,71*,-38,0,-46,93*,-5,102*,101*
CC1(Cc2ccc(Cl)s2)C(=O)Nc2c(Cl)ccc(Cl)c21 (stereo not drawn),-10,.,2,1,.,.,.,.
CCCCN(CCCNC(=O)c1ccc2c(c1)NC(=O)CN2C)c1ccccc1,70*,.,2,5,.,.,52*,72*
Cc1ccc(S(=O)(=O)n2cccc2/C=C/[N+](=O)[O-])cc1,46*,.,13,25,.,.,101*,102*
O=C(Nc1nnc(-c2ccco2)s1)C1CCCCC1,5,5,-2,0,42,3,.,.
Cn1c(CCN2CCCC2)nc2cc(NS(=O)(=O)c3ccc(Cl)cc3)ccc21,27*,0,-2,2,-1,1,18,16*
C#CCOCCOCCOCCNc1nc(N2CCN(C(=O)CCCCCCCCCCNC(=O)[C@@H](CCC(=O)O)n3cc(CCCCCN)nn3)CC2)nc(N2CCN(C(=O)CCCCCCCCCCNC(=O)[C@H](CCCCN)n3cc(C[C@@H](C)CC)nn3)CC2)n1,41*,-11,.,.,-9,14,17,-7
O=C(CSc1nnc(-c2cccs2)o1)c1ccc2c(c1)OCO2,.,.,1,3,.,.,.,.
O=C(c1ccco1)N(Cc1ccc(Cl)cc1)Cc1ccco1,1,-8,0,-5,3,6,.,.
Cc1ccccc1-c1nc2ccccc2c(=O)n1/N=C/c1ccc([N+](=O)[O-])cc1,1,1,-7,0,-7,30,.,.
COCCNC(=O)/C(C#N)=C/C=C/c1ccccc1,27*,-4,-3,4,-2,-7,17,18*
Cc1cc(NC(=O)Nc2ccc(F)cc2F)n(C)n1,44*,9,1,0,-3,1,-4,4
CCCCNC(=O)Cn1nnc(-c2ccccc2)c1COc1ccc(C(C)=O)cc1,7,.,4,0,.,.,.,.
C#CCOCCOCCOCCNc1nc(N2CCN(C(=O)CCCCCCCCCCNC(=O)Cn3cc(CCCCCN)nn3)CC2)nc(N2CCN(C(=O)CCCCCCCCCCNC(=O)Cn3cc(C[C@@H](C)O)nn3)CC2)n1,47*,-4,.,.,4,13,5,-14
C=CCn1c(SCc2ccc3c(c2)OCO3)nc2scc(-c3ccco3)c2c1=O,36*,2,0,3,-2,-2,17,10
CC1=C/C(=C/N(C)C)C(=O)O1,2,-2,6,4,-5,11,.,.
SMILES,ABHD5-PLIN5 inh,LANA-H2B inh,PRMT1 FP inh,rCAG binder,ALR H2O2 inh,Rtt109 Vps75,ABHD5 PLIN5 conf,HNF4 counter
CCCOc1ccc(F)cc1-c1cc(C(=O)Nc2ccc(C)c(NS(C)(=O)=O)c2)[nH]n1,-3,.,-1,9,.,.,.,.
O=C(NC1CCCCN(Cc2ccc(Cl)cc2)C1=O)c1cccc(C(F)(F)F)c1 (stereo not drawn),.,.,4,4,.,.,.,.
O=C(COc1ccccc1)OCC(=O)c1ccc(S(=O)(=O)N2CCCCC2)cc1,-2,.,0,6,-5,-6,.,.
CC1C/C(=C\c2cccnc2)C(=O)/C(=C/c2cccnc2)C1 (stereo not drawn),91*,-2,3,-3,96*,-6,100*,93*
COC(C/C=C/C(=O)COCc1ccccc1)OC,24*,.,3,3,.,1,46*,43*
Oc1ccc(N=Nc2ccc3c(c2)OCCO3)c(O)c1,5,4,0,10,.,1,.,.
COc1ccc(N2CCN(C(=O)c3ccc(C(C)(C)C)cc3)CC2)cc1,5,-2,5,-10,-7,15,.,.
Oc1c(CN2CCCC(C(F)(F)F)C2)cc(Cl)c2ccccc12 (stereo not drawn),24*,-7,17,7,-27,-26,9,12
CCOC(=O)Nc1ccc2c(c1)N(C(=O)CCN(CC)CC)c1ccccc1S2=O (stereo not drawn),23*,3,17,-5,13,1,21,78*
O=c1c2c3nc4ccccc4nc3n(Cc3ccccc3)c2ncn1Cc1ccco1,44*,.,38*,37*,.,0,96*,95*
COc1cc(C(CCN2CCCC(C)C2)c2c(OC)cc(OC)c3c(-c4ccccc4)cc(=O)oc23)cc(OC)c1OC (stereo not drawn),27*,5,.,.,.,24,9,7
O=[N+]([O-])c1ccc(C2CC(c3ccccc3)=Nc3ccccc3S2)cc1 (stereo not drawn),79*,-4,79*,5,24,-11,26*,88*
O=C(/C=C/c1ccc([N+](=O)[O-])cc1)c1ccco1,33*,-6,-3,3,9,-9,91*,91*
CCOC(=O)C1CCCN(C(=O)c2ccc(CS(=O)(=O)c3ccc(C)cc3)o2)C1 (stereo not drawn),14,-7,.,.,55,18,.,.
Cc1nnc(SCC(=O)Nc2nc3ccccc3s2)n(N)c1=O,0,4,1,1,45,1,.,.
Cc1ccc(S(=O)(=O)Nc2nc(C)c(C(=O)NNS(=O)(=O)c3ccccc3)s2)cc1,-6,4,0,14,41,-9,.,.
